From PubChem BioAssay
An excerpt weighted towards active compounds, which were near 1.7% of everything screened.
FGF22 binding = shifts melting point of recombinant human FGF22; Q9HCT0; recombinant FGF22 thermal shift, SYPRO orange fluorescence; percent of sucrose octasulfate shift, DMSO zero; activity (Tm shift, normalised), % at 9.99 µM; 340,000 compounds, 1.5% hits;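 active = mean Tm shift, scaled 0 neutral to 100 positive control, at about 1.3% or above, every replicate too, limit read from the data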
Target sequence (Q9HCT0 whole entry, looked up): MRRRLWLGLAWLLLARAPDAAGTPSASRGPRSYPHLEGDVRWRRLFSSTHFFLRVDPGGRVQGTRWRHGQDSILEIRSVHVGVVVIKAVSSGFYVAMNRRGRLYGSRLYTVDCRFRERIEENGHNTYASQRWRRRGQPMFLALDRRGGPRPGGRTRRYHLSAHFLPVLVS
CFTR F508del cor = correctors of CFTR F508del function in bronchial epithelial cells; CFBE cells, YFP halide quenching; stimulated with forskolin plus potentiator P3; % fluorescence drop versus neutral controls; activity (quench increase), % at 7.58 µM; 350,000 compounds, 0.36% hits; AID 720511;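 active = mean added fluorescence quench of at least 8% versus neutral control, with both replicates also reaching 8%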;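 also: cells transiently co-express mutant CFTR-F508del with the halide-sensitive YFP; corrector assay measuring rescue of mutant channel to the surface after 24 h compound exposure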
Vif imaging = blocks HIV Vif function | inhibition, % at 7.49 µM | AID 602346 | HEK293T cells, Vif self-association by quenched fluorescence, imaging, 24 h | 340,000 compounds, 0.35% hits; in the data active = inhibition above about 50%, passing the limit was not always enough
Large screens that a line does not name were inactive.

O=C(c1cc(-c2ccccc2Cl)nc2ccccc12)N1CCN(c2ccccc2O)CC1	none
CCOc1cc(N2CCOCC2)c(OCC)cc1NC(=O)CN1C(=O)NC(C)(C2CC2)C1=O (configuration not stated)	none
O=C(COC(=O)c1cccnc1Cl)NCc1cccs1	FGF22 binding 43.3
CCN(CC)S(=O)(=O)c1cccc(-c2nnc(SCC(=O)N3CCC(C(=O)O)CC3)n2N)c1	none
CCN1/C(=C2/SC(=S)N(NC(C)=O)C2=O)Sc2ccc(OC)cc21	Vif imaging 71
Cc1ccc(SCCC(=O)Nc2ccccc2C(=O)NC(C)C)cc1	none (no result: FGF22 binding, CFTR F508del cor)
C[C@@H]1CN([C@@H](C)CO)C(=O)c2cc(C#CCN(C)C)cnc2O[C@@H]1CN(C)Cc1ccc2c(c1)OCO2	none (no result: Vif imaging)
C[C@H]1CN([C@@H](C)CO)C(=O)c2cc(-c3ccc(F)cc3)cnc2O[C@H]1CN(C)C(=O)c1ccc(F)cc1	none (no result: Vif imaging)
Cc1ccc2nc(SCC(=O)Nc3ccc4[nH]c(=O)[nH]c4c3)[nH]c2c1	none
O=C(CCNC(=O)c1ccco1)Nc1nc(-c2ccccc2)cs1	CFTR F508del cor 8.8
CC(=O)c1c(C)[nH]c(C(=O)COC(=O)COc2ccccc2)c1C	none
O=C(Nc1ccccc1)c1ccc(NCCN2C(=O)CCC2=O)c([N+](=O)[O-])c1	none
CC(=O)OC1(C(C)=O)CCC2C3CC4OC45CC(O)CCC5(C)C3CCC21C (configuration not stated)	none
CCOC(=O)c1cccc(N2C(=O)Nc3ccccc3N2O)c1	none (no result: FGF22 binding, CFTR F508del cor)
CCC1(C)Cc2ccccc2-c2nc[nH]c(=O)c21 (configuration not stated)	CFTR F508del cor 8.6
CC(C)(C)S(=O)N1Cc2cc(C(=O)NCCCN3CCOCC3)nc(-c3cccc(-c4cccc(F)c4)c3)c2[C@@H]1CCO (some centres not stated)	none (no result: Vif imaging)
COCC(=O)Nc1ccc2c(c1)C(=O)N(C)[C@@H]1CC[C@H](CC(=O)OC)O[C@H]1CO2	none (no result: Vif imaging)
COc1cccc(NC(=O)N2C[C@H](O)COC[C@@H]3O[C@H](CC(=O)NC4CCC4)CC[C@H]32)c1	none (no result: Vif imaging)
CCN(C(=O)COC(=O)c1ccc(Cl)c(S(=O)(=O)N2CCCCC2)c1)C1CCS(=O)(=O)C1 (configuration not stated)	none
C=CCOc1ccccc1CNCCCN1CCOCC1	none (no result: FGF22 binding, CFTR F508del cor)
O=C(c1c[nH]c2ccccc12)N1CCN(Cc2ccccc2)CC1	FGF22 binding 42.9
N#C[C@H]1[C@@H](c2ccc(-c3cccnc3)cc2)[C@@H](CO)N1C(=O)Nc1ccc(F)cc1	none (no result: Vif imaging)
C#CCNC(=O)C1=C[C@@H](C(C)(C)C)C[C@@H](OCCCCO)O1	none (no result: Vif imaging)
COc1ccc(/C=N/NC(=O)C(=O)NCc2cccnc2)cc1OC	none (no result: FGF22 binding, CFTR F508del cor)
Cc1cccc(NC(=O)CCCSc2nc3ccccc3[nH]2)c1	FGF22 binding 43
Cc1cc(=O)oc2cc(OCc3cc4c(cc3Cl)OCO4)ccc12	Vif imaging 40 (no result: FGF22 binding, CFTR F508del cor)
C[C@@H]1CN([C@@H](C)CO)C(=O)c2cccc(NC(=O)Nc3cccc4ccccc34)c2O[C@@H]1CN(C)Cc1ccc(C(F)(F)F)cc1	none (no result: Vif imaging)
CCN(C[C@H]1N[C@@](Cc2ccccc2)(C(=O)OC)[C@H]2C(=O)N(C)C(=O)[C@@H]12)C(=O)c1ccc(F)cc1	FGF22 binding 43
O=C(C[C@@H]1CC[C@@H]2[C@H](COC[C@@H](O)CN2S(=O)(=O)c2ccccc2)O1)Nc1ccc(-c2ccccc2)cc1	none (no result: Vif imaging)
C[C@H]1CN([C@@H](C)CO)C(=O)c2cc(NS(=O)(=O)c3ccccc3)ccc2O[C@H]1CN(C)S(C)(=O)=O	none (no result: Vif imaging)
C[C@@H]1CN([C@@H](C)CO)C(=O)c2cc(NC(=O)Nc3ccc(F)cc3)ccc2O[C@@H]1CN(C)C(=O)Nc1ccc(C(F)(F)F)cc1	none (no result: FGF22 binding, Vif imaging)
O=C(C[C@H]1C[C@H]2c3cc(NC(=O)C4CCC4)ccc3O[C@H]2[C@@H](CO)O1)NCc1cccnc1	none (no result: Vif imaging)
C[C@@H]1CN([C@@H](C)CO)C(=O)c2cc(NC(=O)CCC(F)(F)F)ccc2O[C@@H](C)CCCCO[C@H]1CN(C)S(=O)(=O)c1cccs1	none (no result: Vif imaging)
CC=Cc1ccc2n(c1=O)C[C@H]1[C@H](CO)[C@@H](C(=O)N3CCc4ccccc4C3)[C@@H]2N1CCC (mixture of isomers)	none (no result: Vif imaging)
CCOC(=O)/C(=C/c1ccc(OC(=O)c2ccncc2)cc1)C(C)=O	FGF22 binding 43.9
O=C(O)c1ccc(-n2[nH]c3c(c2=O)CCCC3)cc1	FGF22 binding 43
O=C(N/N=C/c1ccccc1O)C1SCCCS1	none
CCOCCCNC(C(=O)Nc1ccc(OC)c(Cl)c1)c1ccccc1 (configuration not stated)	FGF22 binding 43.1
S=C1NCCOCCOCCOCCNC(=S)N2CCOCCOCCN1CCOCCOCC2	FGF22 binding 43.4
CN(C)CCNc1ccc2nnn3c4ccc(O)cc4c(=O)c1c23	none
CCCN(C)C[C@@H]1Oc2cc(C#Cc3cccc(OC)c3)ccc2S(=O)(=O)N([C@H](C)CO)C[C@@H]1C	none (no result: Vif imaging)
COc1cc(/C=N/N2CCOCC2)ccc1OC(=O)c1ccco1	FGF22 binding 43
O=C(Nc1ccc2c(c1)[C@@H]1C[C@@H](CC(=O)N3CCc4ccccc4C3)O[C@@H](CO)[C@@H]1O2)NC1CCCC1	none (no result: Vif imaging)
C[C@@H]1CN([C@@H](C)CO)S(=O)(=O)c2ccc(-c3ccc(C#N)cc3)cc2O[C@H]1CN(C)Cc1cccc(F)c1	CFTR F508del cor 8.0 (no result: Vif imaging)
C[C@H]1CN([C@@H](C)CO)C(=O)c2cccc(NC(=O)c3ccncc3)c2O[C@@H]1CN(C)Cc1ccc(C(F)(F)F)cc1	FGF22 binding 16.6 (no result: Vif imaging)
CS(=O)(=O)N1[C@@H]2c3ccc(-c4ccccc4F)c(=O)n3C[C@@H]2[C@@H](CO)[C@@H]1C(=O)NCC1CC1	none (no result: FGF22 binding, Vif imaging)
COc1ccc(/C=C/CN2CCN(Cc3cccc(OC)c3)C(CCO)C2)cc1 (configuration not stated)	none
Cn1cnc(S(=O)(=O)N2CCCCN3[C@H](CO)[C@H](c4ccc(C#CC5CC5)cc4)[C@H]3C2)c1	none (no result: FGF22 binding, Vif imaging)
CC(C)NC(=O)N(C)C[C@@H]1Oc2ncc(C#Cc3ccc(F)cc3)cc2C(=O)N([C@@H](C)CO)C[C@@H]1C	none (no result: Vif imaging)
O=C(c1ccc(F)cc1)N1C[C@H]2[C@@H](c3ccccc31)[C@@H](CO)N2C(=O)c1ccc(F)cc1	none (no result: Vif imaging)
O=C(CCN1C(=O)C2C3CCC(C3)C2C1=O)Nc1ccccc1Cl (configuration not stated)	none (no result: Vif imaging)
O=C(Nc1ccc(Cl)cc1)N1C[C@H]2[C@@H](c3ccccc31)[C@@H](CO)N2C(=O)c1ccccn1	none (no result: Vif imaging)
O=C(C[C@H]1CC[C@@H]2[C@H](COC[C@H](O)CN2CC2CCOCC2)O1)N1CCOCC1	none (no result: Vif imaging)
C[C@@H]1CN([C@H](C)CO)S(=O)(=O)c2ccc(-c3ccc(F)cc3)cc2O[C@H]1CN(C)C(=O)Nc1ccccc1F	none (no result: Vif imaging)
CC1=CC(C)(C)N(C(=O)CN2C(=O)CCC2=O)c2ccccc21	FGF22 binding 43
C[C@@H]1CN([C@H](C)CO)S(=O)(=O)c2ccc(C3=CCCCC3)cc2O[C@@H]1CN(C)C(=O)C1CCCCC1	none (no result: Vif imaging)
CCN(C(=O)COC(=O)c1cc(-c2ccc(C)o2)nc2ccccc12)C1CCS(=O)(=O)C1 (configuration not stated)	none
CC(C)CC#Cc1ccc2c(c1)O[C@H](CN(C)C(=O)CN(C)C)[C@H](C)CN([C@@H](C)CO)S2(=O)=O	none (no result: Vif imaging)
Cc1ccc(COc2ccccc2-c2cc(C(=O)N/N=C/c3cccnc3)[nH]n2)cc1	CFTR F508del cor 9.7
C[C@H]1CN([C@@H](C)CO)C(=O)Cc2cc(NC(=O)C3CC3)ccc2O[C@@H]1CN(C)Cc1ccc(Cl)c(Cl)c1	none (no result: Vif imaging)
Cc1ccc2nc(SCC(=O)Nc3ccc(C(N)=O)cc3)[nH]c2c1	FGF22 binding 43
CN1CCN(C(=O)CSc2cc(=O)n(C)c3ccccc23)CC1	FGF22 binding 43
COc1ccc(C(=O)N2C[C@@H]3[C@H](c4ccccc42)[C@@H](CO)N3C(=O)c2ccc(F)cc2)cc1	none (no result: FGF22 binding, Vif imaging)
